Laboratory results: PubChem BioAssay AID652057 (Broad Institute, 2013)
Out of some 1,400 compounds screened, about 1,000 (71%) were called active. No rule for the calls is given here. So high a share suggests a set chosen from earlier hits. A selection follows. Potency and affinity values are given separately.

Assay: inhibitors of HIV Env-driven cell fusion, dose response, cherry-pick (AID 652057)
Conditions: HeLa-JRFL Env/CEM21 cell fusion, luciferase; series mostly up to 35 µM; activity change, negative = inhibition: at the top concentration

Activity change, negative = inhibition, inactive:
COc1ccc(/C=C/c2nc(S(=O)(=O)c3ccccc3)c(NCCCN(C)C)o2)cc1OC -16.3% [at 16 µM]
CC(C)(C)c1ccc(-n2ncc3c2CCCC3NC(=O)CN2CCCC2=O)cc1 (stereo unspecified) -6.82%
C[C@H]1CN([C@@H](C)CO)C(=O)c2cc(NS(=O)(=O)c3ccc(F)cc3)ccc2O[C@H]1CN(C)S(=O)(=O)c1ccc(F)cc1 12.1%
Cc1noc(C)c1S(=O)(=O)N(C)C[C@H]1Oc2ccc(NC(=O)Nc3ccccc3)cc2CC(=O)N([C@H](C)CO)C[C@H]1C 2.68%
Cc1ccc(OCCN2CCN(c3ncnc4sc(C)c(C)c34)CC2)cc1 -25.9%
COC(=O)C1CCN(C(=O)COC(=O)c2cc(S(=O)(=O)N3CCOCC3)ccc2C)CC1 -2.73%
Nc1ccc(S(=O)(=O)c2ccc(N3CCOCC3)c(N)c2)cc1 -0.63%
Cc1onc(-c2ccccc2)c1C(=O)OCCOc1cccc(Cl)c1 -2.52%
O=C(C[C@@H]1CC[C@@H](NC(=O)c2ccncc2)[C@H](CO)O1)NCCc1ccncc1 6.53%
O=C(O)C[C@@H]1CC[C@@H](NC(=O)c2ccncc2)[C@H](CO)O1 10.2%
CN(C)CC(=O)Nc1ccc2c(c1)[C@H]1C[C@H](CC(=O)NCc3cccc(F)c3)O[C@@H](CO)[C@H]1O2 7.88%
O=C(c1cccc(S(=O)(=O)N2CCN(c3ccccc3)CC2)c1)N1CCCC(C(F)(F)F)C1 (stereo unspecified) -16.8%
Cc1ccccc1S(=O)(=O)NC(=O)C1(C)CCN1C(=O)CCc1ccc(Cl)cc1Cl (stereo unspecified) 4.53%
Cn1cc(S(=O)(=O)N2CCOCC2)cc1C(=O)Nc1cccc(Cl)c1 -2.31%
COc1cccc(S(=O)(=O)N2CC3(CN(C(=O)Nc4cccc(F)c4)[C@H](CO)c4[nH]c5cc(OC)ccc5c43)C2)c1 31.9% [at 16 µM]
O=C(Nc1cccc(F)c1)N[C@H]1CC[C@@H](CCNS(=O)(=O)c2cccc(Cl)c2)O[C@H]1CO 10.6%
O=C(Nc1cccc(F)c1)N[C@@H]1CC[C@H](CCNS(=O)(=O)c2cccc(Cl)c2)O[C@H]1CO -2.87%
CC(C)OCCCn1c(=S)[nH]c2ccc(N3CCOCC3)cc2c1=O -19.3%
CN(C)CC(=O)Nc1ccc2c(c1)[C@H]1C[C@@H](CC(=O)NCCc3ccccc3)O[C@H](CO)[C@H]1O2 -6.39% [at 30 µM]
Cn1cccc1C(=O)OCC(=O)NCCc1ccc(S(N)(=O)=O)cc1 -3.08%
O=C(Nc1nc(-c2ccc3c(c2)OCO3)cs1)c1ccncc1 19.8%
CC1Cc2cc(-c3csc(NC(=O)Cc4cccs4)n3)ccc2N1S(C)(=O)=O (stereo unspecified) 3.57%
CS(=O)(=O)N1CCN(c2ccccc2NC(=O)C(c2ccccc2)c2ccccc2)CC1 -35.7%
CCCNC(=O)C[C@H]1C[C@H]2c3cc(NC(=O)CN(C)C)ccc3O[C@H]2[C@H](CO)O1 -3.46%
c1csc(-c2csc3ncnc(NCCCN4CCOCC4)c23)c1 -29.8%
Clc1ccc(OCCN2CCN(c3ncnc4sccc34)CC2)cc1 -19%
Cc1cccc(C)c1NC(=O)N1CCN(c2nc3ccccc3s2)CC1 -9.77%
C[C@@H]1CN([C@H](C)CO)C(=O)c2cc(NC(=O)Nc3ccccc3)ccc2O[C@@H]1CN(C)S(=O)(=O)c1ccccc1 47.9%
Cc1nnc(SC(=O)N2c3ccccc3Sc3ccccc32)s1 119%
Cc1ccc(S(=O)(=O)N(C)C[C@@H]2Oc3cc(C#CC4CCCC4)ccc3S(=O)(=O)N([C@H](C)CO)C[C@H]2C)cc1 -29.5%
O=C(C[C@H]1C[C@H]2c3cc(NC(=O)Cc4ccncc4)ccc3O[C@H]2[C@@H](CO)O1)NCc1ccncc1 -10.2%
O=C(C[C@@H]1C[C@H]2c3cc(NC(=O)NC4CCCCC4)ccc3O[C@H]2[C@@H](CO)O1)NCc1ccncc1 11.5%
O=C(NNC(=O)C(c1ccccc1)c1ccccc1)c1ccccn1 -5.19%
O=C(COC(=O)c1ncc(Cl)c(Cl)c1Cl)NCc1cccs1 -16.5%
CN(Cc1cccs1)c1ncnc2sccc12 -2.6%
COc1ccc(-c2cn3c(C)c(C(=O)Nc4cccc(NC(C)=O)c4)sc3n2)cc1 13% [at 16 µM]
O=C1COc2ccc(-c3csc(=Nc4ccc(OC(F)F)cc4)n3CC3CCCO3)cc2N1 (stereo unspecified) -33%
CCc1ccc(-c2nc(CN3CCC(C(=O)NCCc4ccc(OC)c(OC)c4)CC3)c(C)o2)cc1 15.1%
CC(NNC(=S)N1CCCCCC1)c1ccc2ccccc2n1 (stereo unspecified) -25.8%
CCN1C(=O)[C@H]2[C@@H](c3ccc(C(F)(F)F)cc3)N[C@]3(CCCN(Cc4ccccc4)C3=O)[C@H]2C1=O -5.82%
O=C(Cn1ncc2c(=O)oc3ccccc3c21)N1CCC(N2CCCCC2)CC1 -4.21%
COc1ccc(CCNC(=O)C2CCCN(Cc3nc(-c4cccc(Cl)c4)oc3C)C2)cc1OC (stereo unspecified) -27.2%
C[C@@H]1CN([C@H](C)CO)C(=O)c2cccc(NC(=O)c3ccncc3)c2O[C@@H]1CN(C)Cc1ccc(C(=O)O)cc1 5.08%
C[C@@H]1CN([C@H](C)CO)C(=O)c2cccc(NC(=O)c3cnccn3)c2O[C@H]1CN(C)Cc1ccccc1 -21.7%
CCCNC(=O)C[C@@H]1C[C@H]2c3cc(NC(=O)Cc4ccncc4)ccc3O[C@H]2[C@H](CO)O1 45%
COC(=O)c1ccc(C(=O)NC2CCCc3c2cnn3-c2ccc(C)c(C)c2)cc1 (stereo unspecified) 66.7%
COc1ccccc1N1CCN(Cc2ccc(O)c3ncccc23)CC1 30%
CC1CCCN(C(=O)c2ccc(S(=O)(=O)N3CCC(c4nc5ccccc5s4)CC3)cc2)C1 (stereo unspecified) -13.8%
O=C(Nc1ccc(S(=O)(=O)N2CCN(Cc3ccccc3)CC2)cc1)c1cnccn1 -11.9%
COc1ccc(S(=O)(=O)N[C@@H]2C=C[C@H](CC(=O)N3CCC(Cc4ccccc4)CC3)O[C@@H]2CO)cc1 -5.81%
COc1cccc(S(=O)(=O)N[C@H]2CC[C@@H](CCN)O[C@@H]2CO)c1 30.6% [at 16 µM]
COc1cccc(S(=O)(=O)N[C@@H]2CC[C@H](CCN)O[C@H]2CO)c1 0.746%
O=C(Cc1ccccc1)N[C@@H]1C=C[C@H](CC(=O)N2CCCCC2)O[C@@H]1CO 6.07%
CCCCCn1c(=O)[nH]c2cc(C(=O)N3CCN(Cc4ccc5c(c4)OCO5)CC3)ccc2c1=O -30.3% [at 16 µM]
CCc1cnc(N2[C@H](C#N)[C@H](c3ccc(C#Cc4ccccc4F)cc3)[C@H]2CO)s1 -25%
Cc1ccc(C(=O)NCc2ccccn2)cc1S(=O)(=O)N1CCCCC1 12.6%
CCCn1c(=S)[nH]c2cc(C(=O)N3CCCC(C(=O)OCC)C3)ccc2c1=O (stereo unspecified) -17.7%
CN(C(=O)c1cccc(NC(=O)Cc2cccc(NC(=O)C3CCCN(C(=O)C4CCC4)C3)c2)c1)C1CCC1 (stereo unspecified) 44.8% [at 16 µM]
COc1ccc(S(=O)(=O)NC[C@@H]2CC[C@H]3[C@H](CN3Cc3cc(F)ccc3F)O2)cc1 -7%
COCC(C)n1c(-c2ccc3c(c2)NC(=O)CO3)csc1=Nc1ccc(OC(F)F)cc1 (stereo unspecified) -24.6%
C[C@@H]1CN([C@H](C)CO)C(=O)c2cccc(NS(=O)(=O)c3cn(C)cn3)c2O[C@H]1CN(C)C(=O)Nc1ccc(F)cc1 8.94%
O=C(N/N=C/c1ccc(-n2ccnc2)cc1)c1cccs1 64.2%
Cc1ccc(NC(=O)c2ccc(CN3CCc4ccccc4C3)cc2)cc1 33%
O=C(Nc1ccc(S(=O)(=O)N2CCCC2)cc1)c1ccc(CN2CCOCC2)cc1 -13.4%
C=C(C)CN(CC)c1nc(N)c2c(N)nc3c(c2c1C#N)CC(=O)N3C12CC3CC(CC(C3)C1)C2 -26.7%
CCc1nc(N2CCCCC2C)c2oc3ccccc3c2n1 (stereo unspecified) -10.6%
CCOc1ccc2c(c1)-c1c(ssc1=S)C(C)(C)N2C(=O)c1ccco1 23.5%
O=C(COC(=O)c1cccc(S(=O)(=O)N2CCOCC2)c1)NCc1ccccc1 0.395%
CC(C)OCCCNc1ncnc2c1[nH]c1ccccc12 -15%
Cc1ccccc1OCCCCn1cnc2ccccc21 46.1% [at 15 µM]
COCC(=O)Nc1ccc2c(c1)C(=O)N(C)C[C@@H](OC)[C@H](C)CN(C(C)=O)[C@H](C)CO2 -9.74%
CCN(CC)CCN(C(=O)c1cc(Cl)sc1Cl)c1nc2cc3c(cc2s1)OCO3 35.1%
O=C(C[C@H]1C[C@@H]2c3cc(NC(=O)C4CCOCC4)ccc3O[C@@H]2[C@@H](CO)O1)NCc1ccccc1F 14%
COc1cccc(CNC(=O)C[C@@H]2C=C[C@H](NC(=O)C3CCC3)[C@H](CO)O2)c1 45.5%
CCS(=O)(=O)N[C@H]1CC[C@@H](CC(=O)NCc2ccc(Cl)cc2)O[C@@H]1CO 22.3%
COc1ccccc1CNC(=O)C[C@H]1C[C@@H]2c3cc(NC(=O)c4cccnc4)ccc3O[C@@H]2[C@@H](CO)O1 -4.17%
O=C(C[C@@H]1C=C[C@@H](NC(=O)Nc2ccc3c(c2)OCO3)[C@H](CO)O1)NCc1ccc(F)cc1 -6.97%
O=C(Nc1cccc(F)c1)N[C@@H]1CC[C@H](CCNS(=O)(=O)c2cccc(Cl)c2)O[C@@H]1CO 42.4%
C[C@@H]1CN([C@H](C)CO)C(=O)c2cccc(NS(=O)(=O)c3ccc(Cl)cc3)c2O[C@H]1CN(C)CC1CCCCC1 56.1% [at 30 µM]
COC(=O)c1ccc(NC(=O)c2ccc(CN3CCOCC3)cc2)cc1 12.6%
OC1(c2ccc(OC(F)F)cc2)CSC(=Nc2cccnc2)N1C1CC1 (stereo unspecified) -12.4%
Cc1cc(Cl)c(S(=O)(=O)N2CCCC2)cc1OCC(=O)NC1CCCCC1 -17.4%
CN(C)S(=O)(=O)c1ccc(C(=O)Nc2nc(-c3cccs3)cs2)cc1 7.84%
COCCCn1c(-c2ccc(S(=O)(=O)N3CCOCC3)cc2)csc1=Nc1ccccc1 3.27%
CCCC(=O)Nc1ccc2c(c1)C(=O)N(C)C[C@@H](OC)[C@@H](C)CN(Cc1nccs1)[C@@H](C)CO2 -10.4%
COCC(=O)Nc1ccc2c(c1)C(=O)N(C)C[C@@H](OC)[C@@H](C)CN(C)[C@H](C)CO2 24.4%
